A selection: hits, their analogues and other compounds. The true share with any hit is near 2.8%.
GLS inh: glutaminase GLS (human) inhibition; 410,000 tested, 0.21% active; Potency, µM (top dose mostly 45.5 µM), without a hit: at the top dose activity change, negative = inhibition, hits mostly inhibitors; GLS enzymatic activity, qHTS titration; AID 624170; further: potency means the concentration at half of the fitted maximal effect; on the % scale 0 is the no-effect control and ±100 the full control effect
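Compounds were pin-transferred onto hKGA, after which L-glutamine (1 mM solution) and a detection mix of glutamate oxidase, HRP and Amplex Red were added. Initial and 30 min RT fluorescence reads were collected.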
GLP-1R inv ag: acts as inverse agonist at human GLP-1 receptor; 410,000 tested, 1.6% active; Potency, µM (top dose mostly 38.3 µM), for the others: at the highest dose activity change, negative = inhibition, most hits filed as inhibitors; P43220; HEK293 GLP-1R CRE-luciferase, luminescence, 24 h; GLP-1R form is constitutively active; further: potency means the concentration at half of the fitted maximal effect; on the % scale 0 is the no-effect control and ±100 the full control effect; nearly all actives have a fitted effect of over 55% in size
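Assay principle: reduced luminescence from a cAMP-responsive reporter in HEK293 cells co-expressing a constitutively active GLP-1R. Conditions: 24 hr compound incubation, 37 deg C, 5% CO2.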
HEK293 tox: cytotoxic in the GLP-1 receptor inverse agonist counter-screen | HEK293 cAMP-luciferase reporter cells, luminescence, 24 h | Potency, µM (series often up to 38.3 µM), without a hit: top-dose activity change, negative = inhibition, usual class: inhibitors | 410,000 tested, 0.13% active | AID 624418;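 further: loss of luciferase light is scored as toxicity; potency means the concentration at half of the fitted maximal effect; on the % scale 0 is the no-effect control and ±100 the full control effect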
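Step one: seed cells (200 cells/uL, DMEM with 10% Nu serum, 1% pen-strep). Step two: 12-hour incubation at 37 deg C. Step three: pin 23 nL compound, incubate 24 hr. Step four: add luciferase reagent, read luminescence 12 min later.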
GLP-1R agonist: GLP-1 receptor (human) agonism | Potency, µM (top dose mostly 45.6 µM), for inactives: top-dose activation, usual class: activators | HEK293 GLP-1R CRE-luciferase, luminescence, 4-6 h; cells express a hypersensitive GLP-1R form | P43220 | 380,000 tested, 0.007% active | AID 624172; further: potency means the concentration at half of the fitted maximal effect; % of control where 0% means no effect
KCNH2 3.1 inh: KCNH2 3.1 (human) potassium channel inhibition | U2OS KCNH2 3.1, thallium flux FluxOr; active compounds read low | activity change, % (tested at about 1.8 µM) | 340,000 tested, 0.95% active | AID 720553;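 active means maximum activity change below -70%; inconclusive means maximum activity change from -70% to -50%; inactive means maximum activity change above -50%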;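 further: thallium influx rate constant from kinetic fluorescence after stimulation buffer; on the % scale 0 is the no-effect control and ±100 the full control effect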
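Kinetic fluorescence (2 min after stimulation buffer) measures Tl+ influx through KCNH2 3.1 expressed by viral transduction in U2OS cells; the rate constant is normalized against DMSO controls serving as positive and negative references.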
hERG WT inh: inhibitors of human wildtype KCNH2 potassium channel | Q12809 | U2OS, BacMam KCNH2, thallium flux FluxOr; active compounds read low | activity change, % at 1.84 µM | 340,000 tested, 0.37% active;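 active means maximum activity change below -70%; inconclusive means maximum activity change between -70% and -50%; inactive means maximum activity change above -50%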; further: on the % scale 0 is the no-effect control and ±100 the full control effect
Target sequence (Q12809 whole entry, looked up): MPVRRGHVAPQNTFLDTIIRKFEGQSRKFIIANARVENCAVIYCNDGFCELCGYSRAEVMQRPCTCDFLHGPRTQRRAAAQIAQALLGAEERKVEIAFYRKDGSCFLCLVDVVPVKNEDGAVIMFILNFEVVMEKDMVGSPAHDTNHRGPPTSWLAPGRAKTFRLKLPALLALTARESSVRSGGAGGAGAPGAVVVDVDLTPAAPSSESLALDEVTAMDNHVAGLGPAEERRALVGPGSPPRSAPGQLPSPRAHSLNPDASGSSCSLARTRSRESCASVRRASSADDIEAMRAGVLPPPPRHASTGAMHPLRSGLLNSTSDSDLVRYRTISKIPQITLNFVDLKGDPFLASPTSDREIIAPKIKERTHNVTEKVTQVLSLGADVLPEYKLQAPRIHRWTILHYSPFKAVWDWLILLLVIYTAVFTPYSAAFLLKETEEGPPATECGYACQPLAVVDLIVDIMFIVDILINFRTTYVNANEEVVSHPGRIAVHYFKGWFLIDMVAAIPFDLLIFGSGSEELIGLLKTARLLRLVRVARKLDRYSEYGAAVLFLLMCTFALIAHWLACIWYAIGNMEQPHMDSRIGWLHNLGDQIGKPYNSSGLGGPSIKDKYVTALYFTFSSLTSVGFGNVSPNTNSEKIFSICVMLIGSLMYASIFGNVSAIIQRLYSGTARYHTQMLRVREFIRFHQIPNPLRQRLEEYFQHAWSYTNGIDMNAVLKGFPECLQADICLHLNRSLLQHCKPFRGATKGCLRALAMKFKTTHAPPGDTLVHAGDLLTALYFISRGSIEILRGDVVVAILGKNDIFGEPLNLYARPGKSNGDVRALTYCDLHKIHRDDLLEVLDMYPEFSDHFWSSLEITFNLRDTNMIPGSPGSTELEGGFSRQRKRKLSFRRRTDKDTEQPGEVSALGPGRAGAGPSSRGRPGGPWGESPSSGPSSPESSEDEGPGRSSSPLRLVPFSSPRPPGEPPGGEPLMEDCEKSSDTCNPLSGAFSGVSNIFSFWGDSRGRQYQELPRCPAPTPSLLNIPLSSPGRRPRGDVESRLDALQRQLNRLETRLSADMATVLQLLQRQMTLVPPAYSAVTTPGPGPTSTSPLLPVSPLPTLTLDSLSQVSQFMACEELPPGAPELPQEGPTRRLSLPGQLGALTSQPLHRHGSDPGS
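U2OS cells transduced with wild-type KCNH2 virus are loaded with FluxOr dye for 45 min, and thallium flux is measured in kinetic reads before and after stimulation buffer. Rate constants are normalized to DMSO controls.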
Starred values were filed as active, the others as inactive; i = inactive; u = inconclusive; x = not tested or not shown. Unless noted, the call rests on the fitted dose curve; in most records, active means well fitted curve in the direction sought with a large enough effect; inconclusive means small, poorly fitted or top-dose-only effect, or another doubt; inactive means no such curve, though single readings can be large; an effect the other way counts as inactive or inconclusive.

SMILES	GLS inh	GLP-1R inv ag	HEK293 tox	GLP-1R agonist	KCNH2 3.1 inh	hERG WT inh
Cc1cc2ccccc2n1-c1ccc(C(=O)N2CCCCC2)s1	2%	u	-1%	x	x	x
COc1ccc(CNC(=O)CCNS(=O)(=O)c2ccc(Cl)cc2)cc1	0%	22%	-4%	11%	-8	-3
O=C(Nc1cc(Cl)ccc1F)C1=COCCO1	-8%	27%	0%	0%	4	-2
CCCCCCSC1=C(C#N)C(c2ccc(O)cc2)CC(=O)N1 (configuration not stated)	18%	5µM*	-4%	u	-1	-2
CCCN1CCN(c2ncnc3sc(C(=O)Nc4ccc(OC(F)(F)F)cc4)c(C)c23)CC1	5%	10µM*	-5%	x	x	x
CCOC(=O)c1c(C)n(C)c2ccc(O)c(CN(CC)CC)c12	23%	7%	-18%	-8%	5	-2
CCc1nc2ccc(C(=O)Nc3cccc(OCC(=O)N(C)C)c3)cn2c1N(C)C(=O)c1cccc(OC)c1	-1%	22%	-5%	-1%	x	x
COc1ccc(C(=O)n2nc(-c3ccco3)nc2NCc2cccs2)cc1	-1%	11%	0%	x	x	x
CCN1CCN(Cc2c(O)ccc3c(C)c(-c4ccccc4)c(=O)oc23)CC1	54%	u	i	x	x	x
NC(=S)N=Nc1c(O)n(CC(=O)Nc2ccccc2)c2ccccc12	-3%	-6%	u	-4%	-6	1
CN1CCc2c(c3ccccc3n2C)C1	15%	-1%	-1%	0%	8	-1
OC(CNCCNc1ncccc1C(F)(F)F)Cn1ccc2ccccc21 (configuration not stated)	-11%	10µM*	-5%	22%	-41	-5
Cc1ccc(C2N(c3ccccc3)C(=S)N3CCCN23)cc1 (configuration not stated)	11%	u	-11%	-2%	2	5
Fc1ccc(-n2cc(-c3ccccc3)c3c(NCCc4ccccc4)ncnc32)cc1	-6%	7.9µM*	3%	x	x	x
CCOC(=O)c1c(C)n(C)c2ccc(OCC(O)CN3CCN(C)CC3)cc12 (configuration not stated)	3%	1%	9%	-9%	-1	-2
Cc1ccc(N2C(=O)CC(n3nc(C)cc3C)C2=O)cc1 (configuration not stated)	3%	-1%	10%	2%	-211*	-6
CCOc1ccc(N2CC(O)(c3ccc(F)cc3)[N+]3=C2CCCC3)cc1 (configuration not stated)	-9%	-33%	-7%	-1%	-104*	-49
COCCSc1ccccc1C(=O)N1CCOCC1	13%	0%	1%	-4%	-86*	-4
Oc1c(C(c2ccc(Cl)cc2)N2CCCC2)cc(Cl)c2cccnc12 (configuration not stated)	10%	5.6µM*	u	-2%	-23	1
CCOc1ccc(-n2c(=S)sc3c(=O)[nH]c(SCC(=O)N4CCC(C)CC4)nc32)cc1	7.1µM*	u	-5%	3%	1	-4
O=Cc1ccc(Sc2nnc(-c3ccccc3)o2)c([N+](=O)[O-])c1	56%	3%	u	-14%	-11	2
CCOC(=O)c1cc(-c2ccccc2)n(CCCC(=O)Nc2ccc(C(C)C)cc2)c1C	6%	u	-29%	x	x	x
CC(=O)NCCN1C(=O)C2C3c4ccccc4C(c4ccccc43)C2C1=O (configuration not stated)	-3%	0%	-6%	1%	-9	-10
CC(C)NS(=O)(=O)c1ccc(NC(=S)NC(=O)c2ccc(-c3ccccc3)cc2)cc1	19%	3%	-2%	1%	-75*	1
O=C(NCc1ccccc1)c1onc(CSc2ccccc2)c1C(=O)NCc1ccccc1	-4%	u	0%	10%	-5	-2
O=C(Cc1ccc(Cl)cc1)Oc1cccc2cccnc12	-1%	-1%	2.5µM*	22%	-5	-2
